CCT modulator – changes cytosolic chaperonin activity; purified chaperonin ATPase assay, HTRF ADP detection, 30 min; activity change, % (test concentration not listed), hits read low; 0.3% of 360,000 active; in the data active = activity change below about -30%; also: % is scaled to controls: 0 for no effect and ±100 for the full control effect
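Nucleotide hydrolysis assay: TRiC at 20–40 nM final (set by batch activity) with 10 uM ATP, 30 min at 37 °C, in presence of 76 uM compound. Detection by competitive ADP HTRF, 30 min ambient.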
MmCpn inh – M. maripaludis TRiC chaperonin inhibition; purified Mm-Cpn ATPase, ADP Transcreener TR-FRET; Potency, µM (doses to about 76.9 µM), without a hit: at the highest dose activity, negative = inhibition, actives largely listed as inhibitors; 0.031% of 330,000 active; also: potency is read from the fitted curve at half-maximal effect; % is scaled to controls: 0 for no effect and ±100 for the full control effect; nearly all actives have a fitted effect of over 80% in size
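ATPase turnover read by TR-FRET ADP competition (Eu cryptate antibody/ADP-d2, 665/590 nm): 10uM ATP final, 25nM Mm-CPN final, 30 min 37degC after 10-min compound preincubation, pH 7.4 Tris/KCl/MgCl2/DTT buffer.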
uPA generation – blocks generation of uPA at the cell surface. cell surface uPA generation assay, qHTS. Potency, µM (doses to about 38.3 µM), for inactives: at the highest dose activity change, negative = inhibition, usual class: inhibitors. 0.31% of 330,000 active. AID 540303; active = well fitted inhibition curve with a large enough effect; inconclusive = small, poorly fitted or top-dose-only effect; inactive = no such curve, though single readings can be large or run the other way; tested in mouse RAW 264.7 cells; also: potency is read from the fitted curve at half-maximal effect; % is scaled to controls: 0 for no effect and ±100 for the full control effect; nearly all actives have a fitted effect of over 55% in size
GLP1R inv ag – GLP-1 receptor (human) inverse agonism | P43220 | HEK293 GLP-1R CRE-luciferase, luminescence, 24 h; GLP-1R form is constitutively active | Potency, µM (doses to about 38.3 µM), for the others: top-dose activity change, negative = inhibition, hits mostly inhibitors | 1.6% of 410,000 active | AID 624417; also: potency is read from the fitted curve at half-maximal effect; % is scaled to controls: 0 for no effect and ±100 for the full control effect; nearly all actives have a fitted effect of over 55% in size
Target sequence (P43220 whole entry, looked up): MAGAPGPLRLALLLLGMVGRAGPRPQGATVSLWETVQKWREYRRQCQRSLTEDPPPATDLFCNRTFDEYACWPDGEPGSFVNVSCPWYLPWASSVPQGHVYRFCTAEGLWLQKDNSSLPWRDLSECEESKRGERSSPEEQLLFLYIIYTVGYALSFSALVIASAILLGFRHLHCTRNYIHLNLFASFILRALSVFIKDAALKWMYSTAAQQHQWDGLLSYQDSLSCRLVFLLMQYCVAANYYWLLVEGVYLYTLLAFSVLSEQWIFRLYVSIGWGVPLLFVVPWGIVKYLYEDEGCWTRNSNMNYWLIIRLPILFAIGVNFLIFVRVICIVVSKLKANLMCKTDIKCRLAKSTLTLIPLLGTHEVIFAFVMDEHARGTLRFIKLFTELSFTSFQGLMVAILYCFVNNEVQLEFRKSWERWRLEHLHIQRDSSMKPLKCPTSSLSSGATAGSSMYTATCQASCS
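Luminescence readout: a drop in cAMP-driven luciferase signal flags inverse agonism at a constitutively active GLP-1R stably expressed in HEK293. Compound exposure lasted 24 hr at 37 deg C, 5% CO2.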
GLP1R ag – GLP-1 receptor (human) agonism. P43220. HEK293 GLP-1R CRE-luciferase, luminescence, 4-6 h; cells express a hypersensitive GLP-1R form. Potency, µM (titrated, usually from 45.6 µM), for inactives: top-dose activation, usual class: activators. 0.007% of 380,000 active; also: potency is read from the fitted curve at half-maximal effect; % of control where 0% means no effect
HEK293 tox – cytotoxicity in counter-screen for GLP-1R inverse agonists | HEK293 cAMP-luciferase reporter cells, luminescence, 24 h | Potency, µM (highest dose often 38.3 µM), without a hit: top-dose activity change, negative = inhibition, actives largely listed as inhibitors | 0.13% of 410,000 active | AID 624418;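 also: loss of luciferase light is scored as toxicity; potency is read from the fitted curve at half-maximal effect; % is scaled to controls: 0 for no effect and ±100 for the full control effect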
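To flag toxic compounds, the library was rerun on cells for 24 hr at 37 deg C and 5% CO2. Viability-linked luminescence was captured 12 min after adding luciferase detection reagent.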
* marks the source's active call; other numbers are inactive results; ? = inconclusive; / = no result given. Rows were chosen to be rich in hits. Some 2.2% of all compounds tested hit in one or more screens of this group. Unless noted, calls follow the shape of the dose curve; as a rule, active = well fitted curve in the direction sought with a large enough effect; inconclusive = small, poorly fitted or top-dose-only effect, or another doubt; inactive = no such curve, though single readings can be large; an effect the other way counts as inactive or inconclusive.

SMILES	CCT modulator	MmCpn inh	uPA generation	GLP1R inv ag	GLP1R ag	HEK293 tox
Cc1nc2nc(C)n(CCN3CCOCC3)c(=O)c2c(-c2cccc([N+](=O)[O-])c2)c1C(=O)CCCCCCCCCCN1CCC(c2ccccc2)(c2ccccc2)CC1	-1	/	-10%	2.8µM*	-9%	?
COc1ccc(-c2cc3c(=O)n(CC(=O)NCCCN4CCN(Cc5ccccc5)CC4)ncn3n2)cc1	0	-1%	?	?	5%	-16%
COc1ccccc1-c1nc2c3ccccc3nc(=S)n2[nH]1	-1	0%	-1%	?	5%	?
COc1ccc(-n2cc(C(=O)NCCc3ccc(C)cc3)c3ccccc3c2=O)cc1	/	/	/	?	/	-13%
Cc1ccc(CSc2nc3ccccc3cc2C=O)cc1	-2	2%	-3%	4µM*	2%	?
NC(CCC(=O)N[C@@H](CS)C(=O)NCC(=O)O)C(=O)O (stereo partly drawn)	/	/	/	/	0%	/
CC1(C(=O)NS(=O)(=O)c2ccc(Br)cc2)CCN1C(=O)CCc1ccccc1 (stereo not drawn)	-79*	/	/	16%	-7%	7%
COc1cccc(OC)c1OCCCCN1CCC(Cc2ccccc2)CC1	1	-3%	-10%	?	-1%	-8%
COc1ccc(OCC(=O)N/N=C2\CCCc3ccccc32)cc1	1	-2%	3%	?	7%	2%
COc1ccc(NC(=O)C(NC(=O)Cc2cccs2)c2ccc(OC)cc2)cc1 (stereo not drawn)	/	/	/	2%	/	-8%
CC(C)CCNC(=O)CN1C(=O)CSc2ccc(S(=O)(=O)N3CCC(C)CC3)cc21	/	/	/	?	/	-10%
Cc1ccc(S(=O)(=O)N(C)c2ccc(OCc3cccc(C)c3)cc2)cc1	-2	1%	6%	2.8µM*	-8%	10%
O=c1cc(N2CCN(c3ccccc3Cl)CC2)[nH]c(=O)n1Cc1ccc(F)cc1	-1	0%	-8%	?	5%	?
Cc1noc(C)c1COC(=O)c1cccc(S(=O)(=O)N2CCOCC2)c1	3	1%	7%	2%	25%	1%
O=C(CC1C(=O)NCCN1C(=O)Nc1ccc(Cl)cc1)Nc1ccc(F)cc1 (stereo not drawn)	1	1%	5%	11µM*	7%	-10%
Cc1c(C(=O)NCc2ccc(F)cc2)sc(=O)n1Cc1ccc(Cl)c(Cl)c1	0	/	/	10µM*	-1%	-15%
NC(=S)NN=C1CCCCCCCC1	1	/	-3%	?	0%	?
O=C(COc1ccccc1Cl)N(Cc1cccc(F)c1)C1CCS(=O)(=O)C1 (stereo not drawn)	/	/	/	-8%	/	-7%
Cc1cccc(C(=O)Nc2ccc(OCc3cc(=O)n4ccc(C)cc4n3)cc2)c1	/	/	/	0%	/	18%
COc1cc(C)cc2oc(=O)c(CC(=O)N3CCN(C(=O)C4COc5ccccc5O4)CC3)c(C)c12 (stereo not drawn)	-3	?	3%	10µM*	-6%	-16%
COc1ccc(C(=O)NC(c2ccccc2Cl)c2cc(Cl)c3cccnc3c2O)cc1 (stereo not drawn)	/	/	/	1.8µM*	/	-8%
COC(=O)[C@H]1C[C@@H]1[C@H](N)c1ccccc1	-49*	-3%	-12%	-10%	3%	13%
Cc1ccc(/C=N/Nc2ccc3ccccc3n2)o1	-1	-4%	-9%	?	-1%	?
COc1cc2cc(CNc3ccc(C)cc3)c(=O)n(CC(=O)Nc3ccc(F)cc3F)c2cc1OC	/	/	/	12%	/	-7%
C[C@@H]1CN([C@H](C)CO)C(=O)Cc2cc(NS(=O)(=O)c3ccc(Cl)cc3)ccc2O[C@H]1CN(C)Cc1ccc(C(F)(F)F)cc1	0	-1%	?	10µM*	-4%	-56%
SMILES	CCT modulator	MmCpn inh	uPA generation	GLP1R inv ag	GLP1R ag	HEK293 tox
COc1ccc2nc(C)cc(Nc3ccc(N4CCN(C)CC4)cc3)c2c1	1	1%	?	5.6µM*	11%	?
CCOc1ccccc1CNC(=O)C1CCN(S(=O)(=O)c2ccc3c(ccn3C)c2)CC1	/	/	/	6%	/	0%
COC(=O)c1cc2oc(C)cc2n1Cc1cccc(Cl)c1	/	/	/	?	/	0%
CC(=O)c1cccc(NC(=S)NC(=O)c2ccc(C)cc2)c1	3	-2%	-5%	-16%	9%	?
O=C(Nc1ccccc1)N(Cc1ccc(Cl)cc1)CC(O)C(F)(F)F (stereo not drawn)	-4	-3%	13%	10µM*	12%	-19%
CCN1CCN(CCCNC(=O)c2ccc3c(c2)N(Cc2ccccc2)CCS3)CC1	-3	-6%	-28%	?	13%	?
CC(=O)c1cccc(Nc2c3c(nc4ccccc24)CCC3)c1	-3	0%	0.79µM*	?	12%	10%
COC(=O)[C@@]12C[C@@H](CC(=O)NCc3cccs3)C(=O)N(Cc3cccc4ccccc34)C1=CCC(C)(C)C2	/	/	/	11µM*	/	1%
CCN(CC)CCNC(=O)c1cc2cc(Br)ccc2s1	1	1%	-1%	3.2µM*	-3%	31%
O=C(C1=C[C@H](c2ccc(C(F)(F)F)cc2)C[C@H](OCc2ccc(CO)cc2)O1)N1CCN(Cc2ccc3c(c2)OCO3)CC1	-2	/	?	10µM*	-1%	-11%
CC(C)(C)OC(=O)N(CCc1ccccc1)Cc1ccc(OCc2cccc(NC(=O)C3CCCC3)c2)cc1	-5	/	-4%	?	4%	-10%
O=C(Cc1ccccc1)NN1C(=O)/C(=C/c2ccc(C(=O)O)cc2)SC1=S	-35*	3%	0%	3%	-1%	-1%
Cc1ccccc1S(=O)(=O)N1[C@@H](c2ccccc2)C(C(=O)O)=CC[C@H]1c1ccc(Cl)cc1	1	1%	-1%	7.1µM*	-4%	-13%
C=CCn1c(SCC(=O)N2CCOCC2)nnc1C(C)NC(=O)c1ccccc1 (stereo not drawn)	-47*	2%	-2%	22%	-2%	1%
CCCSc1nc(N2CCOCC2)c2c(c1C#N)CC(C)(C)SC2	-1	-1%	1%	10µM*	-10%	-5%
CCOC(=O)Cn1c(=O)oc2cc(S(=O)(=O)Nc3cc(OC)cc(OC)c3)ccc21	/	/	/	-10%	/	-2%
Cc1ccc(CSCc2nnc(SCC(=O)N3CCN(c4ccccc4)CC3)n2C)cc1	0	0%	0%	7.9µM*	0%	16%
O=C(CSc1nnc(Cc2cccs2)n1CCc1ccccc1)N1CCCc2ccccc21	-4	-3%	/	10µM*	-8%	-35%
COc1ccc2c(c1)c(=O)c(S(=O)(=O)c1ccc(C)c(C)c1)cn2CC(=O)Nc1ccccc1	/	/	/	-17%	-1%	4%
CCN1CCN(c2ccc(S(=O)(=O)N3CCCCC3)cc2NC(=O)COc2ccccc2)CC1	-3	0%	-6%	?	1%	-3%
CCCN1CCN(CCCNC(=S)Nc2ccc3nc(N4CCN(CC)CC4)cc(C)c3c2)CC1	0	-1%	7%	?	4%	?
